These results are taken from the antibiotic and cytotoxicity screens of Wong et al. (2023).

Each structure is given as a SMILES string. Screen size: about 39,000 compounds; about 500 (1.3%) were called active. The full list was thinned out, with actives kept by preference.

This test concerns S. aureus RN4220. The test is described as follows: growth inhibition call (relative growth <= 0.2). To be noted: 50 µM.
For `C[C@H]1CN([C@@H](C)CO)C(=O)CCCn2nncc2CO[C@@H]1CN(C)S(=O)(=O)c1ccc(Oc2ccccc2)cc1`, the growth inhibition call is “inactive”.
The same measure for `COc1cccc(NC(=O)C[C@H]2CC[C@@H]3[C@@H](COc4ccc(NC(=O)C5CCOCC5)cc4C(=O)N3C)O2)c1`: “inactive”.
Consider `C[C@@H]1CN([C@@H](C)CO)C(=O)c2cc(NC(=O)Nc3ccc(F)cc3)ccc2O[C@@H](C)CCCCO[C@@H]1CN(C)C(=O)Cc1ccccc1`, for which the growth inhibition call was “inactive”.
As to `C[C@@H]1CN([C@H](C)CO)C(=O)c2cc(NC(=O)NC3CCCCC3)ccc2O[C@@H]1CN(C)Cc1ccc(Cl)c(Cl)c1`, the growth inhibition call was “inactive”.
Next, `COc1ccc(S(=O)(=O)Nc2ccc3c(c2)CC(=O)N([C@H](C)CO)C[C@H](C)[C@H](CN(C)Cc2ccc(Cl)c(Cl)c2)O3)cc1`: “inactive”.
The same measure for `C[C@H](CO)N1C[C@H](C)[C@@H](CN(C)Cc2ccc(C(F)(F)F)cc2)OCCCC[C@H](C)Oc2ccc(NC(=O)c3ccncc3)cc2C1=O`: “inactive”; for `CS(=O)(=O)CCNCc1ccc(-c2ccc3ncnc(Nc4ccc(OCc5cccc(F)c5)c(Cl)c4)c3c2)o1` [listing 1 of 2 here]: “inactive”.
The same measure for `COc1ccc(C(C)C(=O)c2ccc(O)cc2O)cc1` (stereo unspecified): “active”; for `CS(=O)(=O)CCNCc1ccc(-c2ccc3ncnc(Nc4ccc(OCc5cccc(F)c5)c(Cl)c4)c3c2)o1` [listing 2 of 2 here]: “inactive”.
Take `CC(Cc1cccc(C(F)(F)F)c1)NCCOC(=O)c1ccccc1.Cl` (stereo unspecified): the growth inhibition call was “inactive”.
Next, `C=CC[n+]1ccccc1/C=N/O`: “inactive”.
`C[C@@H]1CN([C@H](C)CO)C(=O)Cc2cc(NC(=O)CCN3CCOCC3)ccc2O[C@@H]1CN(C)C(=O)Nc1ccc2c(c1)OCO2`: the growth inhibition call was “inactive”.
As for `CC1c2cccc(O)c2C(=O)C2=C(O)C3(O)C(=O)C(C(N)=O)=C(O)C(N(C)C)C3C(O)C21.Cl` (stereo unspecified), the growth inhibition call is “inactive”.
For `Cc1noc(C)c1NC(=O)Nc1ccc2c(c1)C(=O)N([C@H](C)CO)C[C@@H](C)[C@@H](CN(C)C(=O)C1CCCCC1)OCCCC[C@@H](C)O2`, the growth inhibition call is “inactive”.
As for `CC(C)[C@@H](CS(=O)(=O)C(C)C)N1C(=O)[C@@](C)(CC(=O)O)C[C@H](c2cccc(Cl)c2)[C@H]1c1ccc(Cl)cc1`, the growth inhibition call was “inactive”.
Consider `C=CCOC(=O)O[C@H]1[C@@H](OC)O[C@H](COC(=O)NCCCCCC(=O)NO)[C@@H](OC(=O)[C@H](CC=C)Cc2cccc(Br)c2)[C@@H]1OC(=O)[C@H](CC=C)Cc1ccccc1`, for which the growth inhibition call was “inactive”.
The same measure for `CCCC[P+](CCCC)(CCCC)Cc1ccc(NC(=O)[C@H](Cc2ccc3ccccc3c2)N/C(=N/C2CCCCC2)NC2CCCCC2)cc1`: “active”; for `Cc1noc(C)c1NC(=O)N(C)C[C@@H]1OCCCC[C@H](C)Oc2ccc(NC(=O)Nc3ccccc3)cc2C(=O)N([C@@H](C)CO)C[C@@H]1C`: “inactive”.
Take `C[C@@H]1CN([C@@H](C)CO)C(=O)c2cccc(NC(=O)c3cnccn3)c2O[C@H]1CN(C)S(C)(=O)=O`: the growth inhibition call is “inactive”.
Take `Cc1noc(C)c1S(=O)(=O)Nc1ccc2c(c1)C(=O)N([C@H](C)CO)C[C@H](C)[C@@H](CN(C)Cc1ccncc1)O2`: the growth inhibition call was “inactive”.
The same measure for `C[C@@H]1CCCCO[C@H](CN(C)C(=O)Nc2ccc(C(F)(F)F)cc2)[C@@H](C)CN([C@H](C)CO)C(=O)c2cc(NS(=O)(=O)c3cn(C)cn3)ccc2O1`: “inactive”; for `COc1nc(N)nc2c1ncn2[C@@H]1O[C@H](CO)[C@@H](O)[C@@H]1O`: “inactive”; for `O=C1OC(CN2CCOCC2)CN1N=Cc1ccc([N+](=O)[O-])o1` (stereo unspecified): “active”.
As to `O=C(NC1CCCCCCC1)c1ccccc1-c1ccccc1`, the growth inhibition call is “inactive”.
For the compound `Cc1noc(C)c1NC(=O)Nc1ccc2c(c1)C(=O)N([C@@H](C)CO)C[C@@H](C)[C@H](CN(C)C(=O)Nc1ccc(F)cc1)OCCCC[C@@H](C)O2`, the growth inhibition call is “inactive”.
With `C[C@H](CO)N1C[C@H](C)[C@H](CN(C)S(=O)(=O)c2cccc(F)c2)Oc2ncc(C#CCN(C)C)cc2C1=O`, the growth inhibition call is “inactive”.
The same measure for `COc1ccc(S(=O)(=O)N2C[C@H](O)COC[C@H]3O[C@H](CC(=O)NCCN4CCCCC4)CC[C@@H]32)cc1`: “inactive”; for `C[C@H](CO)N1C[C@H](C)[C@H](CN(C)Cc2ccc3c(c2)OCO3)Oc2c(NC(=O)C3CC3)cccc2C1=O`: “inactive”; for `Cc1noc(C)c1NC(=O)Nc1ccc2c(c1)C(=O)N([C@H](C)CO)C[C@@H](C)[C@@H](CN(C)C(=O)Nc1c(C)noc1C)OCCCC[C@@H](C)O2`: “inactive”.
Turning to `CC(C)NC(=O)N(C)C[C@@H]1Oc2ccc(NC(=O)CCN3CCOCC3)cc2C(=O)N([C@H](C)CO)C[C@@H]1C`, the growth inhibition call is “inactive”.
Next, `COc1cccc2c1C(=O)c1c(O)c3c(c(O)c1C2=O)C[C@](O)(C(=O)CO)C[C@H]3O[C@H]1C[C@@H](N)[C@@H](O)[C@@H](C)O1`: “active”.
On to `COCCOC(=O)N1C(=O)[C@@]2(c3cc(C#CC4=CCCCC4)ccc31)[C@H](C(=O)N1CCN(c3ncccn3)CC1)[C@H]1C(=O)O[C@H](c3ccccc3)[C@H](c3ccccc3)N1[C@@H]2c1ccc(OCCO)cc1`, for which the growth inhibition call is “inactive”.
The same measure for `COC(=O)[C@H]1CCc2nc[nH]c2C1`: “inactive”; for `COc1cc2nc(N3CCCN(Cc4ccccc4)CC3)nc(NC3CCN(Cc4ccccc4)CC3)c2cc1OC`: “inactive”; for `O=C(N[C@@H](c1ccc(-c2ccccc2)cc1)c1cnccn1)C1CCN(Cc2cccc(C(F)(F)F)c2)CC1`: “inactive”.
Next, `C[C@@H]1CCCCO[C@H](CN(C)C(=O)CCC(F)(F)F)[C@@H](C)CN([C@@H](C)CO)C(=O)c2cc(NS(=O)(=O)c3ccc(F)cc3)ccc2O1`: “inactive”; `COc1cccc(OC)c1C(=O)NC1C(=O)N2C1SC(C)(C)C2C(=O)[O-].[Na+]` (stereo unspecified): “active”.
As for `CC(=O)N1[C@H](CO)[C@H](c2ccccc2)[C@H]1CNC(=O)CN1CCOCC1`, the growth inhibition call was “inactive”.
The same measure for `C[C@H](CO)N1C[C@H](C)[C@@H](CN(C)Cc2ccccc2)Oc2ccc(NC(=O)Nc3ccc(C(F)(F)F)cc3)cc2C1=O`: “inactive”; for `C[C@@H]1CN([C@H](C)CO)C(=O)Cc2cc(NC(=O)CCN3CCOCC3)ccc2O[C@@H]1CN(C)S(=O)(=O)c1ccc(F)cc1`: “inactive”.
`COc1cc(C(=O)N2CCN(CCN3C(=O)c4cccc5cccc(c45)C3=O)CC2)cc(OC)c1OC`: the growth inhibition call was “inactive”.
Regarding `COc1cc(Cc2cc3c(c(CCc4ccccc4)n2)[Si](C(C)C)(C(C)C)O[C@H]3c2ccccc2)cc(OC)c1OC`, the growth inhibition call is “active”.
The same measure for `COc1cccc(NC(=O)N[C@@H]2CC[C@@H](CC(=O)N3CCN(C)CC3)O[C@@H]2CO)c1`: “inactive”.
As for `CN(C)C(=O)CN1CCn2cc(Cn3cncn3)nc2C1`, the growth inhibition call is “inactive”.
Take `Cc1noc(C)c1S(=O)(=O)Nc1ccc2c(c1)C(=O)N([C@@H](C)CO)C[C@@H](C)[C@@H](CN(C)C(=O)NC(C)C)O2`: the growth inhibition call is “inactive”.
Next, `O=C(C[C@@H]1CC[C@@H]2[C@H](COC[C@H](O)CN2C(=O)Nc2ccc(Cl)c(Cl)c2)O1)NCc1ccc(Cl)c(Cl)c1`: “inactive”; `CCOc1nc2cccc(C(=O)O)c2n1Cc1ccc(-c2ccccc2-c2nnn[nH]2)cc1`: “inactive”.
`Cc1ccc(CNc2ccc3c(c2)ncn3C2CCCCC2)cc1`: the growth inhibition call was “active”.
Take `CCCCCc1c2c(cc(O)c1C(=O)O)OC(=O)c1c(cc(OC)cc1C(=O)CCCC)O2`: the growth inhibition call is “active”.
Regarding `C[C@@H]1CCCCO[C@@H](CN(C)Cc2ccncc2)[C@H](C)CN([C@H](C)CO)C(=O)c2cc(NC(=O)CCC(F)(F)F)ccc2O1`, the growth inhibition call is “inactive”.
Next, `C[C@H]1CN([C@@H](C)CO)S(=O)(=O)c2ccc(C#Cc3ccccc3)cc2O[C@H]1CN(C)C(=O)c1ccccn1`: “inactive”; `C[C@H](CO)N1C[C@H](C)[C@@H](CN(C)Cc2ccc(Oc3ccccc3)cc2)Oc2ccc(NS(=O)(=O)c3cccs3)cc2C1=O`: “inactive”.
Take `C[C@H]1CCCCO[C@@H](CN(C)C(=O)Nc2ccc3c(c2)OCO3)[C@@H](C)CN([C@@H](C)CO)C(=O)c2cc(NC(=O)CCC(F)(F)F)ccc2O1`: the growth inhibition call is “inactive”.
Next, `COc1ccccc1CNC(=O)C[C@@H]1CC[C@@H]2[C@H](COC[C@@H](O)CN2C(=O)Nc2ccc(Cl)cc2)O1`: “active”; `C[C@H]1CCCCO[C@H](CN(C)C(=O)Cc2ccccc2)[C@@H](C)CN([C@@H](C)CO)C(=O)c2cc(NC(=O)Nc3ccc(F)cc3)ccc2O1`: “inactive”.
Turning to `C[C@@H]1CCCCO[C@@H](CN(C)Cc2ccncc2)[C@H](C)CN([C@H](C)CO)C(=O)c2cc(NC(=O)NC3CCCCC3)ccc2O1`, the growth inhibition call is “inactive”.
As for `CS(=O)(=O)O.CSc1ccc2c(c1)C(N1CCN(C)CC1)Cc1ccccc1S2` (stereo unspecified), the growth inhibition call was “active”.
For the compound `O=C(C[C@@H]1CC[C@H]2[C@@H](COC[C@H](O)CN2C(=O)Nc2ccc(C(F)(F)F)cc2)O1)NCc1ccncn1`, the growth inhibition call is “inactive”.
Regarding `C[C@@H]1CCCCO[C@@H](CN(C)C(=O)Nc2ccc(C(F)(F)F)cc2)[C@H](C)CN([C@H](C)CO)C(=O)c2cc(N(C)C)ccc2O1`, the growth inhibition call was “inactive”.
For the compound `C=CCOC(=O)[C@H]1[C@@H]2C(=O)O[C@@H](c3ccccc3)[C@@H](c3ccccc3)N2[C@@H](c2ccc(OCCOC(=O)[C@@H]3C[C@@H]4C(=O)N[C@@H](CC(C)C)C(=O)N4[C@@H]3c3ccc(O)cc3)cc2)[C@]12C(=O)Nc1ccccc12`, the growth inhibition call was “inactive”.
Next, `COc1ccc(S(=O)(=O)Nc2ccc3c(c2)CC(=O)N([C@H](C)CO)C[C@@H](C)[C@H](CN(C)S(=O)(=O)c2ccc(F)cc2)O3)cc1`: “inactive”; `Cc1ccc(Sc2c(-c3ccccc3)nc3sccn23)cc1`: “inactive”; `C[C@H](CO)N1C[C@H](C)[C@H](CN(C)C(=O)CCC(F)(F)F)OCCCC[C@H](C)Oc2ccc(NC(=O)C3CCCCC3)cc2C1=O`: “inactive”.
The same measure for `CCCN(C)C[C@@H]1OCCCC[C@@H](C)Oc2ccc(NC(=O)c3ccccc3)cc2C(=O)N([C@H](C)CO)C[C@@H]1C`: “inactive”; for `Cc1ccc(S(=O)(=O)Nc2ccc3c(c2)C(=O)N([C@H](C)CO)C[C@@H](C)[C@H](CN(C)S(=O)(=O)c2ccc(C)cc2)OCCCC[C@H](C)O3)cc1`: “inactive”; for `NNC(=O)c1ccccc1O`: “inactive”.
